Assay results as given in publication PMC4336329 (PLoS ONE, 2015).
Out of some 310,000 compounds screened, about 14,000 (4.5%) showed an effect of 50% or more. Effects have a minus sign here. Shown is part of a subset that was picked to be rich in strong results.

target: human ether-à-go-go-related gene (hERG) potassium channel (human, UniProt Q12809); assay: primary screen, population patch clamp on CHO cells stably expressing hERG; higher = less effect of the substance
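Note: peak tail current of the secondary pulse compared with the same well before compound.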

Sequence of human ether-à-go-go-related gene (hERG) potassium channel (Q12809 whole entry, looked up): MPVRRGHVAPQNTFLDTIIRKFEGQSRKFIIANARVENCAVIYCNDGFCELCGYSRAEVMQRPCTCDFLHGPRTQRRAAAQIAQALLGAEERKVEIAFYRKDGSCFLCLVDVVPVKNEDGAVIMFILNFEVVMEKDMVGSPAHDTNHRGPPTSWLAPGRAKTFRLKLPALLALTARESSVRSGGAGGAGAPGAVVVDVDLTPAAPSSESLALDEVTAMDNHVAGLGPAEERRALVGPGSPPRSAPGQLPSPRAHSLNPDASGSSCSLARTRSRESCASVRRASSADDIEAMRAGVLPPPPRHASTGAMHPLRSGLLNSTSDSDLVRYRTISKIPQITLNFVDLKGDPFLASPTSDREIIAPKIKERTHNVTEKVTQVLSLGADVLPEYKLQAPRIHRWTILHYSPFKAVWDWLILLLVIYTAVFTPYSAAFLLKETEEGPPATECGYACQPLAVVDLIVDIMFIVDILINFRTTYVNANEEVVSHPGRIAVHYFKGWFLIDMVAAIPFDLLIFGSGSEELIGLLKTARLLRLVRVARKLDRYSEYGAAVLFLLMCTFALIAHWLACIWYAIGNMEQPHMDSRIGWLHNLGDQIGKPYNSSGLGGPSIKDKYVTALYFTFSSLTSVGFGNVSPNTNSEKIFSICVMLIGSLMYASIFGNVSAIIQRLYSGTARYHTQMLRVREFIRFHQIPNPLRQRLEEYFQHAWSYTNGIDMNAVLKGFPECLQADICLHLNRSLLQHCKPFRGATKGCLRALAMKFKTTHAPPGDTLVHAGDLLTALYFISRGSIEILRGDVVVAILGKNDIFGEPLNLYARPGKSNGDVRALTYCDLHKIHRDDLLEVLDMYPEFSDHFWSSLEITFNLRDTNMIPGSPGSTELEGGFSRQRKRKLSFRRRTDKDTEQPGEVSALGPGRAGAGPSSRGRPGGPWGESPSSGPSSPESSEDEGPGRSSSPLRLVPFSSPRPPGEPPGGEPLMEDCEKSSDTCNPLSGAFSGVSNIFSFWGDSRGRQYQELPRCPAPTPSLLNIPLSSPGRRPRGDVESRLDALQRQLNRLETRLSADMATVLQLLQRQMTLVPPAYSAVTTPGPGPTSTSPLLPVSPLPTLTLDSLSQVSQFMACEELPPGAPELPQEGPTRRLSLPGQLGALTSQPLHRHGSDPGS

Compound	hERG current change (%, negative = inhibition) at 10uM
N#Cc1ccc(S(=O)(=O)N2CCN(CC(=O)Nc3ccccc3C(=O)NC3CC3)CC2)cc1	-73.9%
CC1=NCCc2c1[nH]c1ccccc21	-22.7%
NC(=O)Cn1cc(C(=O)c2cccs2)c2ccccc21	-2.95%
COc1ccc(CNC(=O)CCc2nc3cc(S(=O)(=O)N(C)C)ccc3n2C)cc1OC	14.3%
CN(C)CCCN(C(=O)c1cc(Cl)sc1Cl)c1nc2cc3c(cc2s1)OCO3.Cl	-41.9%
O=C(CSc1nnnn1-c1ccccc1)NCC1(N2CCOCC2)CCCCC1	-21.3%
CNc1oc(-c2ccc(Cl)cc2)nc1C#N	-4.17%
OCC1(Cc2ccc(Cl)cc2)CCN(Cc2ccc3nsnc3c2)CC1	-61.5%
CN(CCNC(=O)c1cn(C)c2ccc(S(=O)(=O)N(C)C)cc2c1=O)CCc1ccccc1	-27.1%
COc1ccc(N2CCN(C(=O)CSc3ccc([N+](=O)[O-])cc3)CC2)cc1	-68.4%
O=S(=O)(N/N=C/c1ccc(F)cc1)c1ccccc1	6.88%
COCc1cccc(C2=CC(=O)C[C@H](c3ccc(OC)cc3)C2)c1	-20.7%
Cl.OCCN1CCN(CC(O)COCC2COc3ccccc3O2)CC1 (centres unmarked)	33.4%
CN1CCCN(C(=O)c2ccc(Br)s2)CC1	-14.5%
CC1CCN(S(=O)(=O)N2CCC(C(=O)NCCc3ccccc3)CC2)CC1	2.8%
CCc1c(C)nc(N)n2c(SCC(=O)Nc3ccccc3)nnc12	12.5%
O=C(NC(=S)Nc1ccccc1Br)c1ccc2c(c1)OCO2	-56.4%
CCc1cccc(C)c1NS(=O)(=O)c1cc(Br)cnc1N	8.34%
O=C(c1cc(-c2ccco2)nc2ccccc12)N1CCN(c2ccc(F)cc2)CC1	-28.8%
O=C(CN1CCN(Cc2ccccc2)CC1)Nc1ccccc1-c1ccccc1	-89.8%
CCC(Oc1ccccc1)C(=O)Nc1ccccc1N1CCCCC1 (centres unmarked)	5.6%
Cl.O=C(CCCN1CCOC(c2ccccc2)C1)c1ccc(F)cc1 (centres unmarked)	-60.7%
COc1cc(/C=C/C(=O)O)cc(S(=O)(=O)Nc2ccc3nc(C)sc3c2)c1OC	26.5%
CC(C)C1OC2(C)OC(=N)C1(C#N)C(C#N)(C#N)C2c1ccccc1 (centres unmarked)	2.05%
Br.CN1CCN(CC(=O)c2cc(C(C)(C)C)c(O)c(C(C)(C)C)c2)CC1	-13.3%

Compound	hERG current change (%, negative = inhibition) at 10uM
Cc1ccc(C(c2sc3nc(C)nn3c2O)N2CC(C)OC(C)C2)cc1 (centres unmarked)	13.3%
CCOc1ccc(CN2CCCC(C(=O)c3ccccc3OC)C2)cc1 (centres unmarked)	-82%
C=C1C(=O)O[C@@H]2C[C@@H](C)[C@H]3C=CC(=O)[C@]3(O)C[C@@H]12	19.3%
COc1ccc(Br)c(C(=O)N2CCN(S(=O)(=O)/C=C/c3ccccc3)CC2)c1	-58.8%
COc1ccc(/C=C2\CCCCC2=O)cc1	-6.19%
CCCC/C=C1\CCc2c([nH]c3ccccc23)C1=O	10.1%
COc1ccc(OCCCN2CCCC(C)C2)cc1 (centres unmarked)	-32%
COc1ccc(N2CCN(C(=O)c3ccc(CS(=O)(=O)c4ccc(OC)cc4)o3)CC2)cc1	-64.7%
COCCNC(=S)N/N=C/c1c2ccccc2cc2ccccc12	15.5%
Cl.c1ccc(CCN=C2CCCc3c2[nH]c2ccccc32)cc1	-73.2%
O=C(CNS(=O)(=O)c1ccccc1)NCC(=O)OCc1ccccc1F	13.7%
O=C(Nc1cccc(S(=O)(=O)N2CCCCC2)c1)c1cc([N+](=O)[O-])ccc1N1CCOCC1	-64.2%
CN1CCN(c2oc(Cc3cccc4ccccc34)nc2C#N)CC1	-9.75%
Cn1c(CCNC(=O)C(C)(C)C)nc2ccccc21	16.4%
COCCCNc1ncnc2c1nc1n2CCCC1	18.6%
Cc1ccccc1N1CCN(C2CCCN(C(=O)c3ccc(Cl)s3)C2)CC1 (centres unmarked)	-46.8%
COc1ccc(NC(=O)[C@H](Cc2c[nH]c3ccccc23)NC(=O)[C@@H]2Cc3ccccc3CN2)cc1	-36.8%
N#Cc1c2c(c(Nc3ccc(O)cc3)n3c1nc1ccccc13)CCC2	5.51%
Cc1cccn2c(=O)c3cc(C(=O)NCC4CCCO4)c(=N)n(C4CCCC4)c3nc12 (centres unmarked)	-74.8%
CCOC(=O)C1CCN(C(=O)/C=C/c2ccccc2)CC1	-16.8%
CC(=O)c1ccc(N2CCN(C(=O)[C@H](C)NC(=O)c3ccccc3Cl)CC2)cc1	-9.57%
COc1ccccc1CNC(=O)COC(=O)c1ccc(Cl)c(N)c1	21.8%
CC(Sc1ccccc1)C(=O)Nc1ccc(N2CCOCC2)cc1 (centres unmarked)	-7.09%
O=C(Nc1nnc(Cc2ccccc2)s1)Nc1ccccc1F	11.1%
Cc1ccc(S(=O)(=O)N2CCN(C(=O)CN3CCN(C)CC3)C2)cc1	14.1%
